# Measured values from paper PMC5913336, “True equilibrium measurement of transcription factor-DNA binding affinities using automated polarization microscopy”.
# Molecular target: T1, Optix (Drosophila melanogaster, UniProt Q95RW8 139-229)
# T1 sequence: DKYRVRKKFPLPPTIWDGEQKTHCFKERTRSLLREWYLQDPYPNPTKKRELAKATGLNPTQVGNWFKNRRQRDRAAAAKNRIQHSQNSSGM
# Assay: FP; 33 mM phosphate pH 7.0, 90 mM NaCl, 0.01% Tween 20, 0.1 mM DTT, 0.5% agarose; room temperature
# Settings: tags: N-GST (pGEX-6P-1, kept); dsDNA, one strand shown
Sequence,binding signal,Kd [nM]
ACAGTGATAGCT,3.68 Kd / Kd of best base at the position,–
AGAGTGATAGGT,4.85 Kd / Kd of best base at the position,–
AGAGTGATTGCT,49 Kd / Kd of best base at the position,–
AAAGTGATAGCT,1.14 Kd / Kd of best base at the position,–
CGAGTGATAGCT,5.01 Kd / Kd of best base at the position,–
AGAGTGATAGAT,16.1 Kd / Kd of best base at the position,–
AGAGTGATCGCT,9.37 Kd / Kd of best base at the position,–
AGAGTGATAGCT,–,~5
AGAGTGGTAGCT,39.7 Kd / Kd of best base at the position,–
AGCGTGATAGCT,4.94 Kd / Kd of best base at the position,–
AGAGTGATAGCG,7.84 Kd / Kd of best base at the position,–
TGAGTGATAGCT,4.48 Kd / Kd of best base at the position,–
AGAGTGATACCT,2.57 Kd / Kd of best base at the position,–
AGAGGGATAGCT,8.18 Kd / Kd of best base at the position,–
AGAGTGATGGCT,127 Kd / Kd of best base at the position,–
AGAGTGATAGTT,5.68 Kd / Kd of best base at the position,–
AGAGTAATAGCT,23.7 Kd / Kd of best base at the position,–

Sequence,binding signal,Kd [nM]
AGAGTGATATCT,3.39 Kd / Kd of best base at the position,–
AGAGTGATAGCA,5.73 Kd / Kd of best base at the position,–
AGTGTGATAGCT,6.5 Kd / Kd of best base at the position,–
AGAGTGATAGCC,4.04 Kd / Kd of best base at the position,–
AGAGTGCTAGCT,95.1 Kd / Kd of best base at the position,–
AGGGTGATAGCT,5.49 Kd / Kd of best base at the position,–
AGAGTGATAACT,12.1 Kd / Kd of best base at the position,–
AGAGTGACAGCT,185 Kd / Kd of best base at the position,–
GGAGTGATAGCT,2.35 Kd / Kd of best base at the position,–
AGAGTCATAGCT,51.6 Kd / Kd of best base at the position,–
AGAGCGATAGCT,6.46 Kd / Kd of best base at the position,–
AGAATGATAGCT,6.11 Kd / Kd of best base at the position,–
AGACTGATAGCT,1.06 Kd / Kd of best base at the position,–
ATAGTGATAGCT,1.01 Kd / Kd of best base at the position,–
AGATTGATAGCT,6.38 Kd / Kd of best base at the position,–
AGAGAGATAGCT,9.88 Kd / Kd of best base at the position,–

# Molecular target: D (Drosophila melanogaster, UniProt Q24533 127-229)
# Sequence (Q24533 127-229): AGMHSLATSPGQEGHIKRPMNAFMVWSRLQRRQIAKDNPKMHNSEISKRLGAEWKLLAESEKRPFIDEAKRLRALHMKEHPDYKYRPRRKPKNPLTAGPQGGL
# Assay: as above
# Settings: tags: N-GST (pGEX-6P-1, kept); dsDNA, one strand shown
row,Sequence,binding signal
1,GACCGTTGTTCTTG,26 Kd / Kd of best base at the position
2,GACCCTTGTTCTTG,32.5 Kd / Kd of best base at the position
3,GACCATTGTTTTTG,2.05 Kd / Kd of best base at the position
4,GACAATTGTTCTTG,10.4 Kd / Kd of best base at the position
5,GACCATTGTTCTTC,1.12 Kd / Kd of best base at the position
6,GACCATTGTACTTG,8.66 Kd / Kd of best base at the position
